Results from PubChem BioAssay AID1851 (National Center for Advancing Translational Sciences (NCATS), 2009).
Where “and” joins values, the source holds several entries; their conditions need not be identical. Equal values may be shown once. Out of some 16,000 compounds screened, about 2,600 (16%) were called active. Not shown: some 20% with an inconclusive outcome. The sample holds actives, similar compounds and a random draw of the others, so the mix is not that of the screen. The call rests on the fitted dose curve; in most records, active means well fitted curve in the direction sought with a large enough effect; inconclusive means small, poorly fitted or top-dose-only effect, or effect the other way; inactive means no such curve, though single readings can be large or run the other way.

biological target: Cytochrome P450 2D6 (Homo sapiens) (UniProt P10635); assay: Cytochrome panel assay with activity outcomes; conditions: recombinant CYP, pro-luciferin dealkylation, luminescence, p450-cyp2d6; series mostly up to 57.1 µM; activity, negative = inhibition: at the top concentration
On the % scale 0 is the no-effect control and ±100 the full control effect.

Sequence of Cytochrome P450 2D6 (Homo sapiens) (P10635 whole entry, looked up): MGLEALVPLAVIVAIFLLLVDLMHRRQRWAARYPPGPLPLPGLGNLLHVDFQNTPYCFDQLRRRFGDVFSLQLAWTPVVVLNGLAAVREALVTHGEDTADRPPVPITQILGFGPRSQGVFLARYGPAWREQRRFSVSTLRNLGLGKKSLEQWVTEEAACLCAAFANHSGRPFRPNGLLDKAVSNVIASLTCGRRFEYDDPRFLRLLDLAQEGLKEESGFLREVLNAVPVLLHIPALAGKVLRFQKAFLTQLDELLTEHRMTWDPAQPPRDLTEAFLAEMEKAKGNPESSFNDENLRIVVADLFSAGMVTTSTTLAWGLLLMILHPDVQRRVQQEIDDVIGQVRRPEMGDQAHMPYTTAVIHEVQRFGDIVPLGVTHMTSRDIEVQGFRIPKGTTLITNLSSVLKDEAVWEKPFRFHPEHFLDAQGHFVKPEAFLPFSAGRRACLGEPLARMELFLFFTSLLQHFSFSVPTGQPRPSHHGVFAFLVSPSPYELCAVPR

Question: For COc1ccc(C2SCC(=O)Nc3c2c(C)nn3-c2ccccc2)cc1OC (configuration not stated), which “activity, negative = inhibition” value is on record?
Answer: 1.57% (inactive)

Question: Cn1cc(C(=O)C(=O)N[C@H]2CN3CCC2CC3)c2ccccc21 was tested. Which AC50 did it give?
Answer: 0.0631 µM (active)

Question: With C[C@@H]1CC[C@@H]2N(C1)C[C@H]1[C@@](O)([C@H](O)C[C@]3(O)[C@H]4CC[C@H]5[C@]6(O)O[C@]4(C[C@]13O)[C@@]5(C)CC[C@@H]6O)[C@@]2(C)O as the compound, how does the “activity, negative = inhibition” value read?
Answer: 10.1% [at 11.4 µM] (inactive)

Question: For COC(=O)N1CCC2(CCN(CC(C)C)CC2)CC1, which AC50 is on record?
Answer: 10 µM (active)

Question: Which “activity, negative = inhibition” value does the source give for CC(=O)OCC1=C(C(=O)O)N2C(=O)[C@@H](N)[C@@H]2SC1 here?
Answer: 5.59% [at 25.6 µM] (inactive)

Question: Which activity, negative = inhibition does the source give for CC1=C(CC[C@H](C)CO)O[C@@H]2C[C@@H]3[C@H]4CC[C@H]5C[C@@H](O)CC[C@]5(C)[C@@H]4CC(=O)[C@@]3(C)[C@@H]12 here?
Answer: -3.67% [at 11.4 µM] (inactive)

Question: Which AC50 does the source give for N=C1c2ccccc2CN1NC(=O)c1ccc(F)cc1 here?
Answer: 1.26 µM (active)

Question: Which AC50 does the source give for Cc1cc(C(C)(C)C)cc(C)c1CC1=NCCN1 here?
Answer: 31.6 µM (active) and 3.98 µM (active)

Question: With NC(=O)COc1c(F)cc(SCCNS(=O)(=O)c2ccccc2)cc1F as the compound, how does the “activity, negative = inhibition” value read?
Answer: 1.88% (inactive)

Question: Which AC50 does the source give for C[C@@H](Cc1ccc(OCC(=O)O)cc1)NC[C@H](O)c1cccc(Cl)c1 here?
Answer: 25.1 µM (active)

Question: With NS(=O)(=O)c1cc([C@@]2(O)NC(=O)c3ccccc32)ccc1Cl as the compound, how does the activity, negative = inhibition read?
Answer: 4.03% [at 25.6 µM] (inactive)

Question: With C/C(=C\c1ccc(N(C)C)cc1)[N+](=O)[O-] as the compound, how does the “activity, negative = inhibition” value read?
Answer: -28.6% (inactive)

Question: How did the “activity, negative = inhibition” value turn out when Cc1cc(C)nc(NC2=NCCS2)n1 was run?
Answer: 1.02% (inactive)

Question: How did the activity, negative = inhibition turn out when C[N+]1([O-])[C@H]2CC[C@H]1CC(OC(=O)[C@@H](CO)c1ccccc1)C2 (some centres not stated) was run?
Answer: 17.4% [at 11.4 µM] (inactive)

Question: With COc1ccc2cc1Oc1ccc(cc1)C[C@H]1c3cc(c(OC)cc3CCN1C)Oc1c(OC)c(OC)cc3c1[C@@H](C2)N(C)CC3 as the compound, how does the activity, negative = inhibition read?
Answer: -16.9% [at 11.4 µM] (inactive)

Question: With C[C@@H]1[C@H]2C=C[C@@H]1[C@@H](c1c3ccc(=O)c(O)c-3oc3c(O)c(O)ccc13)[C@@H]2C(=O)O as the compound, how does the “activity, negative = inhibition” value read?
Answer: 2.68% [at 11.4 µM] (inactive)

Question: For CN1C(=O)C(=Cc2ccc(N3CCCCC3)o2)C(=O)N(C)C1=S, which “activity, negative = inhibition” value is on record?
Answer: 1.93% (inactive)

Question: O=c1cc(-c2ccc(O)c(O)c2)oc2cc(O)cc(O)c12 was tested. Which activity, negative = inhibition did it give?
Answer: -1.91% [at 25.6 µM] (inactive)

Question: Which AC50 does the source give for OC1(c2ccc(Cl)cc2)CCN(Cc2c[nH]c3ccccc23)CC1 here?
Answer: 0.316 µM (active)

Question: For C[C@@]12CC[C@H]3[C@@H](CC[C@@H]4C[C@H](O)CC[C@]43C)[C@H]1CC[C@H]2O, which “activity, negative = inhibition” value is on record?
Answer: 6.56% (inactive)
